The values that follow come from PubChem BioAssay AID431 (Sanford-Burnham Center for Chemical Genomics, 2006).

Screen size: about 63,000 compounds; about 1,100 (1.7%) were called active. The sample holds actives, similar compounds and a random draw of the others, so the mix is not that of the screen.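 Rule for the calls: active = compounds whose percent cytotoxicity in the single-dose primary screen, scaled between solvent and toxic-drug controls, exceeds 50; inactive = the rest.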 Entries with a potency or affinity are not part of this list.

The nature of this experiment: cytotoxicity in KRAS-transformed pancreatic duct cells, primary screen, cell-based, fluorescence, HTS (AID 431).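 Note: 0% = DMSO solvent wells and 100% = doxorubicin-treated wells.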 The following applies: HPDE-C7K KRASV12 cells, Alamar Blue viability, 48 h; at 10 µM; active compounds read high. (The colour change of resazurin is a common sign of viable cells or microbes.)
For the compound `COc1ccc(NC(=O)Cn2nnc(-c3ccccc3NC(=O)c3cccs3)n2)cc1`, the cytotoxicity is 9.5% (inactive).

On to `COc1ccc(C(=O)c2sc(NC(C)C)nc2N)cc1OC`, for which the cytotoxicity is -12.6% (inactive).

Regarding `COc1ccc(CCn2c(-n3nc(C)cc3C)nc3c2c(=O)[nH]c(=O)n3C)cc1`, the cytotoxicity was 52.6% (active).

`Cc1cc(Nc2ccccc2)n(-c2nc3ccccc3[nH]2)n1`: the cytotoxicity was 1.5% (inactive).

Regarding `Oc1c(CN2CCCCC2)cc(COCc2ccccc2)c2cccnc12`, the cytotoxicity is 2.2% (inactive).

Take `COCCn1c(=N)c(C(=O)NCCc2ccccc2)cc2c(=O)n3cccc(C)c3nc21`: the cytotoxicity is -1.7% (inactive).

For the compound `C=CCn1c2ccccc2c2nnc(SCN3C(=O)c4ccccc4C3=O)nc21`, the cytotoxicity is 7.6% (inactive).

On to `O=C(Nc1ccc(-n2cnnn2)cc1)C1CCC1`, for which the cytotoxicity is -4.6% (inactive).

`CS(=O)(=O)N(CC(=O)N1CCN(Cc2ccccc2)CC1)Cc1ccccc1`: the cytotoxicity is -3% (inactive).

For the compound `CSC1=C(C#N)C(C)C2=C(CC(C)(C)CC2=O)N1` (stereo not drawn), the cytotoxicity is -15.4% (inactive).

Regarding `COc1ccc(C2=[N+]([O-])C(C)(C)N(O)C2(C)C)cc1`, the cytotoxicity is -22% (inactive).

Turning to `CC(C)CC(=O)Nc1c2c(nn1-c1ccc(F)cc1)CSC2`, the cytotoxicity was -0.6% (inactive).

On to `CC1=C(C(=O)Nc2cccc(C)n2)C(c2ccc3c(c2)OCO3)C2=C(CC(c3ccco3)CC2=O)N1` (stereo not drawn), for which the cytotoxicity was 7.4% (inactive).

Turning to `Cc1ccc(Cl)c(Nc2ccccc2C(=O)O)c1Cl`, the cytotoxicity is 67.9% (active).

Regarding `CCOc1ccc(NC(=O)CSc2nnc(C)n2CCCOC)cc1`, the cytotoxicity is -3.5% (inactive).

Regarding `CCOC(=O)COc1ccc2nsnc2c1Cl`, the cytotoxicity is 2.6% (inactive).

For the compound `CC1CCCCN1S(=O)(=O)c1ccc(NC(=O)c2cccs2)cc1` (stereo not drawn), the cytotoxicity is 57.2% (active).

On to `Cc1cc(C(=O)NCCCN2CCOCC2)n(-c2ccccc2)n1`, for which the cytotoxicity was -11.4% (inactive).

`COc1ccccc1NC(=O)N(Cc1ccco1)Cc1cc2cc(C)cc(C)c2[nH]c1=O`: the cytotoxicity is 74.7% (active).

Consider `CCCCOc1ccccc1-c1cc(C(=O)O)[nH]n1`, for which the cytotoxicity is -9.2% (inactive).

Consider `c1ccc2oc(SCc3nc4ccccc4s3)nc2c1`, for which the cytotoxicity was 1.9% (inactive).

Regarding `CCn1c2ccccc2c2cc(NC(=O)CSc3nnc(-c4ccccc4OC)n3N)ccc21`, the cytotoxicity was 66% (active).

Take `Cn1nnnc1SCc1nc2ccccc2[nH]1`: the cytotoxicity was 3.7% (inactive).

Consider `COc1ccc(-c2oc3ncn(CCN4CCOCC4)c(=N)c3c2-c2ccc(OC)cc2)cc1`, for which the cytotoxicity is 17.3% (inactive).

As for `Fc1ccc2[nH]c3c(N4CCN(Cc5ccc6c(c5)OCO6)CC4)ncnc3c2c1`, the cytotoxicity is 95.1% (active).

Take `Cc1nc(NC(=O)c2ccccc2)sc1-c1csc(N)n1`: the cytotoxicity was 58.6% (active).

For `Cc1cccc(OCCn2c(=O)n(C)c3ccccc32)c1`, the cytotoxicity is 2.1% (inactive).

On to `CC1CC(c2ccccc2)n2nc(NC(=O)CCc3ccccc3)nc2N1` (stereo not drawn), for which the cytotoxicity is 3.9% (inactive).

Regarding `C=CCOC(=O)C1=C(C)NC(SCC(=O)Nc2ccc(C)c(Cl)c2)=C(C#N)C1c1ccco1` (stereo not drawn), the cytotoxicity is -1.3% (inactive).

For `COC(=O)Nc1ccc(S(=O)(=O)N2CCN(C)CC2)cc1`, the cytotoxicity was 10.6% (inactive).

As for `c1cncc(-c2nn3c(-c4ccncc4)nnc3s2)c1`, the cytotoxicity was -1% (inactive).

As for `CCCCN(C)S(=O)(=O)c1ccc(C(=O)Nc2nnc(-c3cccs3)o2)cc1`, the cytotoxicity is 32.1% (inactive).

As to `Cc1c(C(=O)OCC2CCCO2)[nH]c2c1C(=O)CC(c1ccco1)C2` (stereo not drawn), the cytotoxicity is 53.3% (active).

Take `CCn1c(Cc2ccc(OC)cc2)nnc1SCC(=O)Nc1nc2ccccc2s1`: the cytotoxicity is -6.3% (inactive).

In the case of `CC1(C)CC(=O)C2=C(C1)OC(=O)C2(NC(=O)c1cccs1)C(F)(F)F` (stereo not drawn), the cytotoxicity was -9.1% (inactive).

`O=C(Nc1nccs1)c1ccc(COc2ccc(F)cc2)o1`: the cytotoxicity is 5% (inactive).

On to `Cc1c(C(=O)N2CCCCC2)sc(NC(=O)C2CC2)c1C#N`, for which the cytotoxicity was 2.5% (inactive).

`CNC(=O)c1cc(S(=O)(=O)N(C)C)ccc1Cl`: the cytotoxicity is 2.1% (inactive).

As to `O=C(Nc1ccc2c(c1)OCO2)C(c1ccc(Cl)cc1)N1CCC2(CC1)OCCO2` (stereo not drawn), the cytotoxicity is 5.8% (inactive).

Regarding `CCOc1ccc(S(=O)(=O)Nc2cccc(Cl)c2)cc1`, the cytotoxicity was 65% (active).

Consider `CCOC(=O)N1CCN(C(=O)c2ccccc2CCc2ccccc2)CC1`, for which the cytotoxicity is 12.2% (inactive).

Take `Cc1ccc(NC(=O)CSc2nccc(=O)[nH]2)c(S(=O)(=O)N2CCOCC2)c1`: the cytotoxicity was 2.7% (inactive).

As for `CCSc1ncnc2c(C#N)c3n(c12)CCCCC3`, the cytotoxicity was -17% (inactive).

As for `CCOC(=O)c1[nH]c2ccc(C)cc2c1N=C(C)N(C)C`, the cytotoxicity is 70% (active).

For `CC1=C(C(=O)OC(C)C)C(c2ccccn2)n2ncnc2N1` (stereo not drawn), the cytotoxicity is 5.9% (inactive).

For `O=S(=O)(c1ccc(F)cc1)N1CCN(c2ncnc3c2cnn3-c2ccccc2)CC1`, the cytotoxicity is -6.5% (inactive).

As to `CC(C)CC(=O)Nc1ncnc2c1C(=O)CC(C)(C)C2`, the cytotoxicity is -2.6% (inactive).

As to `C=CCN1C(c2ccccc2)=CS/C1=C(\C#N)c1nnc2n1CCCCC2`, the cytotoxicity was -0.6% (inactive).

Turning to `CCOC(=O)c1[nH]c(C)c(C(=O)Nc2ccc(Cl)cc2)c1C`, the cytotoxicity is 10.1% (inactive).

On to `O=C(NCCCNC(=O)c1ccccn1)c1ccccn1`, for which the cytotoxicity was 9.7% (inactive).

With `CCOC(=O)c1ccc(NC(=O)CCc2nc(-c3cccc(C)c3)no2)cc1`, the cytotoxicity was 1% (inactive).

`CCCCc1nc(NCCNC(=O)c2ccco2)c(C#N)c2c1CSC(C)(C)C2`: the cytotoxicity is 80.9% (active).

With `CCOC(=O)c1[nH]c2ccc(F)cc2c1NC(=O)CN1CCc2cc(OC)c(OC)cc2C1`, the cytotoxicity was -3.4% (inactive).

Consider `CCc1cc2c(N3CCCCC3)ncnc2s1`, for which the cytotoxicity is -10.5% (inactive).

Regarding `O=C(Nc1ccccc1C(=O)N1CCCC1)c1cccc(S(=O)(=O)N2CCCCCC2)c1`, the cytotoxicity was -4.2% (inactive).

Take `O=C(COc1ccc2ccccc2c1Br)N1CCOCC1`: the cytotoxicity was -30.2% (inactive).

Take `CCN(CC)CCNC(=O)c1cc2c(=O)n(C)c3ccccc3c2n1C`: the cytotoxicity was -20% (inactive).

As to `Fc1cccc(F)c1CN1CCN(c2ncccn2)CC1`, the cytotoxicity was -1.5% (inactive).

Turning to `C=CCc1ccccc1OCC(O)CN1CCN(c2ccc(OC)cc2)CC1` (stereo not drawn), the cytotoxicity was 9.3% (inactive).

Regarding `CCc1nnc(NC(=O)c2cnccn2)s1`, the cytotoxicity is -15.3% (inactive).

For `COc1ccc(C(N)=O)cc1N`, the cytotoxicity is -1% (inactive).

In the case of `O=C1CC(c2cccc(Cl)c2)Cc2nc(N3CCOCC3)ncc21` (stereo not drawn), the cytotoxicity is -18.3% (inactive).

As for `CCc1ccc2[nH]c(=O)c(CN(Cc3ccc4c(c3)OCO4)Cc3nnnn3C3CCCC3)cc2c1`, the cytotoxicity is 54.8% (active).

On to `CCOC(=O)C1CCCN(Cc2cc(OC)c(O)c(OC)c2)C1` (stereo not drawn), for which the cytotoxicity is -5.4% (inactive).

As to `CSc1nc(N)nc(SCC(=O)c2ccc(C)cc2)c1C#N`, the cytotoxicity was -1% (inactive).

`CCCC(=O)n1nc(-c2ccco2)nc1SCc1ccccc1`: the cytotoxicity was 2.3% (inactive).

`Cc1ccc(C(=O)N2CCN(c3cccc(Cl)c3)CC2)cc1C`: the cytotoxicity is 27.4% (inactive).

In the case of `CCOc1ccc(-c2n[nH]c(C)c2Oc2ccc(OC)cc2)c(O)c1`, the cytotoxicity was 16% (inactive).

Consider `c1ccc(Cn2nnc3c(N4CCCC4)ncnc32)cc1`, for which the cytotoxicity is 8.8% (inactive).

As for `O=C(CC1(O)C(=O)N(Cc2ccc3c(c2)OCO3)c2ccccc21)c1ccccc1` (stereo not drawn), the cytotoxicity is -28% (inactive).

For `Cc1ccc(C(=O)C(C)OC(=O)C2CC(=O)N(C3CCCCC3)C2)cc1` (stereo not drawn), the cytotoxicity is -11.4% (inactive).

Take `COC(=O)c1ccc(C(=S)N2CCOCC2)cc1`: the cytotoxicity was -0.4% (inactive).

Take `COC(=O)c1ccc(Oc2cc(C)nc(NCc3ccccc3)n2)cc1`: the cytotoxicity was 1.6% (inactive).

In the case of `Cc1nc(Sc2nnnn2-c2ccccc2)c(C#N)c(C)c1C`, the cytotoxicity is -8% (inactive).

With `CN(c1ccccc1)S(=O)(=O)c1ccc(C(=O)Nc2nnc(-c3ccc(F)cc3)o2)cc1`, the cytotoxicity was 62.8% (active).

Regarding `Cc1cc(NC(=O)CSc2nnc3c(C)cc4cc(C)c(C)cc4n23)no1`, the cytotoxicity is 10.3% (inactive).

As to `COc1ccccc1/C=N/n1cnnc1`, the cytotoxicity is -11.3% (inactive).

On to `Cc1cccc2cc3c(N)c(C(=O)N4CCOCC4)sc3nc12`, for which the cytotoxicity was 68.7% (active).

As to `COC(=O)C1C(=O)C2=C(CC1C)NC(=O)CC2c1ccc(O)c(OC)c1` (stereo not drawn), the cytotoxicity was -9.5% (inactive).

For the compound `N#CCCCSc1nnc(-c2ccc(Cl)cc2)n1-c1ccccc1`, the cytotoxicity was -16.4% (inactive).

With `Cn1c(=O)c2c(SCc3ccccn3)nc(-c3ccccc3)nc2n(C)c1=O`, the cytotoxicity was 6.7% (inactive).

Regarding `CCOc1ccc(N2CCCCn3c2nc2c3c(=O)[nH]c(=O)n2C)cc1`, the cytotoxicity was -9% (inactive).

Consider `COc1ccc(N2CCN(C(=O)c3cc4c(-c5cccc(OC)c5)nn(C)c4s3)CC2)cc1`, for which the cytotoxicity was 15.7% (inactive).

On to `Cc1c(N(C)C(=O)c2ccco2)c(=O)n(-c2ccccc2)n1C`, for which the cytotoxicity was 8.3% (inactive).

As for `COc1ccc2noc3c2c1C(=O)c1ccccc1-3`, the cytotoxicity was 72.7% (active).

On to `Cn1c(N)c(C(=O)NCc2ccccc2)sc1=S`, for which the cytotoxicity was -2% (inactive).

Consider `O=C1c2oc3ccc(F)cc3c(=O)c2C(c2ccncc2)N1CCN1CCOCC1` (stereo not drawn), for which the cytotoxicity is -11.5% (inactive).

In the case of `NC1=NC2(CCC(c3ccccc3)CC2)n2c(nc3ccccc32)N1` (stereo not drawn), the cytotoxicity was 68.7% (active).

`O=C(CCC(=O)N(c1ccccc1)C(C(=O)NC1CCCC1)c1ccncc1)Nc1cccnc1` (stereo not drawn): the cytotoxicity is -0.5% (inactive).

`Cc1nc2c3c(-c4ccccc4)c(-c4ccccc4)oc3ncn2n1`: the cytotoxicity was 1% (inactive).

Consider `OC(CCN1CCCC1)(c1ccccc1)C1CCCCC1` (stereo not drawn), for which the cytotoxicity was 28.9% (inactive).

On to `N#CC1=C(N)Oc2cc(O)ccc2C1c1ccccc1` (stereo not drawn), for which the cytotoxicity is 1.7% (inactive).

As for `Cc1ccc(-c2nc3cccnc3o2)cc1NC(=O)COc1ccc(Cl)cc1C`, the cytotoxicity is 0.4% (inactive).

`CC(C)c1ccc(NC(=O)c2cnn(-c3ccccc3)c2NC(=O)c2ccco2)cc1`: the cytotoxicity was 0.3% (inactive).

As to `CC(=O)C1=C(O)C(=O)N(CCN(C)C)C1c1ccc(Cl)cc1` (stereo not drawn), the cytotoxicity is 1% (inactive).

For `Cc1nc(Nc2ccc(F)cc2)[nH]c(=O)c1CCC(C)C`, the cytotoxicity is 66.2% (active).

Consider `CCOC(=O)c1ccccc1NC(=O)Cn1c(-c2nonc2N)nc2ccccc21`, for which the cytotoxicity was 58.5% (active).

`Cc1ccc(S(=O)(=O)C(C#N)c2nc3ccccc3nc2N2CCC(C)CC2)cc1` (stereo not drawn): the cytotoxicity is 30.1% (inactive).
